Reference: PubChem BioAssay (Tox21)
Records with an inconclusive call do not appear. Entries that show only a call come without a potency. The source made the active and inactive calls. Unless noted, calls come from the whole dose curve; as a rule, active = well fitted curve in the direction sought with a large enough effect in the repeat runs; inconclusive = weak or mixed curves; inactive = no such curve, though single readings can be large; an effect the other way counts as inactive or inconclusive.

Tests used:
[1] = qHTS assay to identify aromatase inhibitors - cell viability counter screen (AID 743084);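 note: cells stimulated with testosterone during compound exposure; nearly all actives have a fitted effect of over 55% in size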
[2] = target: Aryl hydrocarbon receptor (Homo sapiens) (UniProt P35869); test: qHTS assay to identify small molecule that activate the aryl hydrocarbon receptor (AhR) signaling pathway (AID 743085); note: nearly all actives have a fitted effect of over 15% in size; note: potency is the fitted concentration of half-maximal effect;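 for activation: HG2L7.5c1 human HepG2 liver cells with stably integrated DRE-driven firefly reporter; series mostly up to about 70 µM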
Chain of Aryl hydrocarbon receptor (Homo sapiens) (P35869 whole entry, looked up): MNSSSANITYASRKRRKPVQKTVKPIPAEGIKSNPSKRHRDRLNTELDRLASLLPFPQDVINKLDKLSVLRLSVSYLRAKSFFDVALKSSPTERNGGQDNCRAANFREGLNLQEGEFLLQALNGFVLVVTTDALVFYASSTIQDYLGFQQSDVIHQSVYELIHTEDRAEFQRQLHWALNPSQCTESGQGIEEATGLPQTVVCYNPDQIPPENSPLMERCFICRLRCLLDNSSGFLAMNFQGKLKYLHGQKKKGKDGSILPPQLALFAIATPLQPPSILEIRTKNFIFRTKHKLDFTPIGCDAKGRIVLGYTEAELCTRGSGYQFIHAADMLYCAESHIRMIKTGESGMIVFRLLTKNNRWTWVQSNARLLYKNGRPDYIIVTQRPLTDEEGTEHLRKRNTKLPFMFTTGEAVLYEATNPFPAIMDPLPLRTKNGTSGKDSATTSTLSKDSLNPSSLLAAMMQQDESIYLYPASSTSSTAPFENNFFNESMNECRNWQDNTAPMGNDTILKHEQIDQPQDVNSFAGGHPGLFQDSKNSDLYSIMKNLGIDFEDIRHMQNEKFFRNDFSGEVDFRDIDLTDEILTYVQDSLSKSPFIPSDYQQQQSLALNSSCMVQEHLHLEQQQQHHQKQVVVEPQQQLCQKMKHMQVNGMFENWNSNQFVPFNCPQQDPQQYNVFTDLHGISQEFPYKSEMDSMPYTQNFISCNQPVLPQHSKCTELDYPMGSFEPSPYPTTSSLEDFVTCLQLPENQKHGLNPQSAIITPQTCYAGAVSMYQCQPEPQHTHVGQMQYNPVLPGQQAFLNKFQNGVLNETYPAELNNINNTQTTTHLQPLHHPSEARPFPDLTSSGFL
In short: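 HepG2 cells (HG2L7.5c1) stably carrying a firefly luciferase reporter driven by 20 dioxin responsive elements were exposed to compound for 24 h at 37C after a 5 h settling period; luminescence rise (ONE-Glo) indicated activation.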

[3] = qHTS assay to identify small molecule that activate the aryl hydrocarbon receptor (AhR) signaling pathway - cell viability counter screen (AID 743086);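 note: HepG2 liver cells carrying the AhR DRE luciferase reporter; series mostly up to about 70 µM; nearly all actives have a fitted effect of over 45% in size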
In short: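 Cytotoxicity counter screen: CellTiter-Fluor signal (30 min, 37 C) in 4000 HepG2 cells/well carrying the DRE-luciferase reporter, following 24 h compound exposure at 37 C.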

[4] = qHTS assay to identify small molecule antagonists of the peroxisome proliferator-activated receptor gamma (PPARg) signaling pathway - cell viability counter screen (AID 743194); settings: Potency: co-treated with 50 nM rosiglitazone; note: nearly all actives have a fitted effect of over 55% in size
In short: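 Viability was measured as CellTiter-Glo luminescence in GeneBLAzer PPARg UAS-bla HEK293H cells. These cells had been exposed 17 h at 37 C to compounds together with rosiglitazone at 50 nM final, with the beta-lactamase readout taken in the same wells.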

[5] = qHTS assay for small molecule agonists of the antioxidant response element (ARE) signaling pathway (AID 743202; active = well fitted activation curve with a large enough effect in the signal ratio in the repeat runs, not every such curve was filed as active; the % refers to the signal ratio; note: potency is the fitted concentration of half-maximal effect)
In short: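 Quantitative high-throughput format in HepG2 cells bearing an integrated ARE-beta-lactamase reporter. Compound exposure lasted 16 h at 37 C, and fluorescence was read 2 h after adding LiveBLAzer B/G substrate at room temperature.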

[6] = qHTS assay for small molecule agonists of the antioxidant response element (ARE) signaling pathway - cell viability counter screen (AID 743203; calls by dose curve; note: nearly all actives have a fitted effect of over 55% in size)
In short: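 Cells (ARE-bla HepG2, 2,000/well) receive DMSO-dissolved compounds after a 5 hrs rest. Plates incubate 16 hrs at 37C/5% CO2. CellTiter-Glo luminescence is then recorded after 30 min at room temperature.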

[7] = qHTS assay for small molecule activators of the heat shock response signaling pathway - cell viability counter screen (AID 743209); note: nearly all actives have a fitted effect of over 50% in size; note: potency is the fitted concentration of half-maximal effect
In short: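 Quantitative HTS format, Tox21 10K library. HeLa cells carrying an HSE-driven beta-lactamase reporter were treated 5 h at 37 C, then assessed for viability by CellTiter-Glo luminescence.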

[8] = qHTS assay for small molecule activators of the heat shock response signaling pathway (AID 743210; active = well fitted activation curve with a large enough effect in the signal ratio in the repeat runs, with a control signal flat, not every such curve was filed as active; the % refers to the signal ratio;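 note: HeLa cells with beta-lactamase reporter driven by heat shock elements; series mostly up to about 63 µM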)
In short: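 HeLa HSE-bla cells, overnight plating; cpd in DMSO 5 h, 37 C; LiveBLAzer B/G FRET substrate 2.5 h RT; fluorescence intensity read.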

[9] = target: Peroxisome proliferator-activated receptor gamma (Homo sapiens) (UniProt P37231); test: qHTS assay to identify small molecule antagonists of the peroxisome proliferator-activated receptor gamma (PPARg) signaling pathway (AID 743191; calls by dose curve; note: nearly all actives have a fitted effect of over 30% in size; note: potency is the fitted concentration of half-maximal effect)
Chain of Peroxisome proliferator-activated receptor gamma (Homo sapiens) (P37231 whole entry, looked up): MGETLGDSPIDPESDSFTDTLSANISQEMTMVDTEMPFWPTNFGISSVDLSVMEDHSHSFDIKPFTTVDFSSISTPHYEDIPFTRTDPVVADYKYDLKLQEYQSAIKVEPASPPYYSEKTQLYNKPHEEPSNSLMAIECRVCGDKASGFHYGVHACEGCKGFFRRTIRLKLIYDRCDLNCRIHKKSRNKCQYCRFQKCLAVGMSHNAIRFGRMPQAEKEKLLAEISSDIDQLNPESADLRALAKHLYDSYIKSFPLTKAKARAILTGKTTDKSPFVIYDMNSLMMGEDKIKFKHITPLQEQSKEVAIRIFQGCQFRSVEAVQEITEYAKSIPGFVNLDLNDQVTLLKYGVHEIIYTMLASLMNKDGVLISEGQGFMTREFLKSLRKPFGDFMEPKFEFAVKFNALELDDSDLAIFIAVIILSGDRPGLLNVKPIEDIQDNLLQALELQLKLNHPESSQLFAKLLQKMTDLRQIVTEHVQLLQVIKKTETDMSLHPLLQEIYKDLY
In short: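 Beta-lactamase reporter under UAS control in HEK293H PPARg-bla cells; compound treatment 17 h at 37C. Read-out: fluorescence intensity after 1 h room-temperature incubation with LiveBLAzer B/G FRET substrate.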

Compound	Potency [1]	Potency [2]	outcome [3]	Potency [4]	Potency [5]	Potency [6]	Potency [7]	outcome [8]	Potency [9]
CNC(=O)Oc1cccc(C(C)C)c1	inactive	inactive	inactive	inactive	inactive	inactive	inactive	inactive	–
O=C(O)c1cccc(Cl)c1	inactive	inactive	inactive	inactive	–	inactive	inactive	inactive	inactive
CNC(=O)Oc1ccc(N(C)C)c(C)c1	inactive	inactive	inactive	inactive	–	inactive	inactive	–	–
CNC(=O)N(C)c1nc2ccccc2s1	inactive	27.3 µM (active)	inactive	inactive	–	inactive	inactive	inactive	inactive
C=CCC1=C(C)[C@@H](OC(=O)[C@@H]2[C@@H](C=C(C)C)C2(C)C)CC1=O	inactive	inactive	inactive	inactive	–	inactive	49 µM (active)	–	–
[As]#[In]	inactive	inactive	inactive	inactive	–	inactive	inactive	inactive	–
CCCCOC(=O)[C@@H](C)Oc1ccc(Oc2ccc(C#N)cc2F)cc1	inactive	inactive	inactive	inactive	–	inactive	inactive	inactive	–
C#C[C@]1(O)C=C[C@H]2[C@@H]3CCC4=CC(=O)CC[C@@H]4[C@H]3CC[C@@]21CC	inactive	inactive	inactive	inactive	–	inactive	inactive	inactive	–
CCC(Cl)[N+](=O)[O-] (stereo not given)	inactive	inactive	inactive	inactive	inactive	inactive	inactive	–	–
CCCCCCBr	inactive	inactive	inactive	inactive	inactive	inactive	inactive	inactive	–
CNNC	inactive	inactive	inactive	inactive	–	inactive	inactive	inactive	–
CC(=O)CC(c1ccc(Cl)cc1)c1c(O)c2ccccc2oc1=O (stereo not given)	inactive	inactive	inactive	inactive	–	inactive	inactive	inactive	inactive
CN/C(=N\[N+](=O)[O-])NCC1CCOC1 (stereo not given)	inactive	inactive	inactive	inactive	inactive	inactive	inactive	inactive	–
CCCCOC(=O)c1ccccc1N	inactive	inactive	inactive	inactive	–	inactive	inactive	inactive	–
CCCSC(=O)N(CCC)CCC	inactive	inactive	inactive	inactive	inactive	inactive	inactive	inactive	–
O=C(O)c1ccc2[nH]cc(CCCCN3CC=C(c4ccccc4)CC3)c2c1	inactive	inactive	inactive	inactive	–	inactive	inactive	–	–
O=C(Nc1ccccc1)c1ccccc1I	inactive	48.6 µM (active)	inactive	inactive	21.7 µM (active)	inactive	inactive	inactive	–

Compound	Potency [1]	Potency [2]	outcome [3]	Potency [4]	Potency [5]	Potency [6]	Potency [7]	outcome [8]	Potency [9]
CC1CN1P(=O)(N1CC1C)N1CC1C (stereo not given)	inactive	inactive	inactive	inactive	–	inactive	inactive	inactive	inactive
NC(=O)O	inactive	inactive	inactive	inactive	inactive	inactive	inactive	–	–
Oc1c(Cl)cccc1Cl	inactive	inactive	inactive	inactive	–	inactive	inactive	inactive	inactive
CCS(=O)(=O)CCSP(=O)(OC)OC	inactive	inactive	inactive	inactive	8.63 µM (active)	inactive	inactive	–	–
O=C1OC(c2ccc(O)c(S(=O)(=O)O)c2)(c2ccc(O)c(S(=O)(=O)O)c2)c2c(Br)c(Br)c(Br)c(Br)c21	inactive	inactive	inactive	inactive	–	inactive	inactive	inactive	inactive
CC(C)CC(N(C)C)C1(c2ccc(Cl)cc2)CCC1 (stereo not given)	inactive	inactive	inactive	inactive	inactive	inactive	inactive	–	–
Cc1nc(N)nc(N)n1	inactive	inactive	inactive	inactive	–	inactive	inactive	–	–
O=c1oc2ccccc2c(O)c1C1CCCc2ccccc21 (stereo not given)	inactive	inactive	inactive	inactive	–	inactive	inactive	–	30.9 µM (active)
CCOP(=S)(OCC)SCSc1ccc(Cl)cc1	inactive	inactive	inactive	inactive	–	inactive	inactive	inactive	–
CCCCP(CCCC)CCCC	inactive	inactive	inactive	inactive	inactive	inactive	inactive	–	–
CCC(=O)c1ccccc1	inactive	inactive	inactive	inactive	inactive	inactive	inactive	inactive	–
C[C@]12CC[C@H]3[C@@H](CC=C4C[C@@H](O)CC[C@@]43C)[C@@H]1CC[C@@H]2O	inactive	inactive	inactive	inactive	inactive	inactive	inactive	–	–
N#CCBr	inactive	inactive	inactive	inactive	inactive	inactive	inactive	inactive	–
COC(C)(C)C	inactive	inactive	inactive	inactive	inactive	inactive	inactive	inactive	–
O=NN1CCN(N=O)CC1	inactive	inactive	inactive	inactive	inactive	inactive	inactive	inactive	–
O=[N+]([O-])c1cccc2cccnc12	inactive	35.3 µM (active)	inactive	inactive	–	inactive	inactive	–	inactive
CCOC(=O)NC(=S)Nc1ccccc1NC(=S)NC(=O)OCC	inactive	–	inactive	inactive	inactive	inactive	inactive	inactive	inactive
